Our source for the Potency and outcome values is PubChem BioAssay (Tox21).

Several values for one entry are separate records, joined by “and”; a condition that tells them apart may be missing. Equal entries are not always repeated. Values without a mark were called inactive. Records with an inconclusive call do not appear. Activity calls are given as the source filed them. Unless noted, calls follow the shape of the dose curve; as a rule, active = well fitted curve in the direction sought with a large enough effect in the repeat runs; inconclusive = weak or mixed curves; inactive = no such curve, though single readings can be large; an effect the other way counts as inactive or inconclusive.

Test [1] can be described thus: qHTS assay for small molecules that induce genotoxicity in human embryonic kidney cells expressing luciferase-tagged ATAD5 (AID 651632). Also: nearly all actives have a fitted effect of over 15% in size. Also: potency is read from the fitted curve at half-maximal effect. The conditions noted are these: HEK293T ATAD5-luciferase induction, 16 h; series mostly up to 83.3 µM. In short, it runs like this:
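Quantitative HTS in HEK293T expressing luciferase-tagged ATAD5, whose levels rise upon DNA damage. Exposure ran 16 hr at 37C and 5% CO2, with luminescence read 30 min after Amplite addition at room temperature.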
(In general: Quantitative high-throughput screening tests each substance at several concentrations.)

Test [2] is described as follows: qHTS assay for small molecule agonists of the p53 signaling pathway - cell viability (AID 651633; calls by dose curve; also: nearly all actives have a fitted effect of over 30% in size; also: potency is read from the fitted curve at half-maximal effect). The conditions noted are these: p53RE-bla HCT-116 viability, ATP luminescence, 16 h; series mostly up to 83.3 µM. An outline of the steps: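 p53RE-bla cells were treated with compound for 16 hours at 37 C. Cytotoxicity was then measured as CellTiter-Glo luminescence after 30 min at room temperature.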

Test [3] can be described thus: qHTS assay for small molecules that induce genotoxicity in human embryonic kidney cells expressing luciferase-tagged ATAD5 - cell viability (AID 651634; calls by dose curve; also: nearly all actives have a fitted effect of over 25% in size; also: potency is read from the fitted curve at half-maximal effect). The settings on record: HEK293T ATAD5-luc cells viability, CellTiter-Fluor, 15.5 h; series mostly up to 83.3 µM. In short, it runs like this: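 After 15.5 hr incubation with compound at 37C, 5% CO2, HEK293T ATAD5-luciferase cells received CellTiter-Fluor reagent; fluorescence intensity was quantified following 30 min at 37C.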

Test [4] is described as follows: qHTS assay for small molecule disruptors of the mitochondrial membrane potential - cell viability (AID 720634; calls by dose curve; also: nearly all actives have a fitted effect of over 20% in size; also: potency is read from the fitted curve at half-maximal effect). The settings on record: HepG2 viability, ATP luminescence (CellTiter-Glo), 1 h; series mostly up to 83.2 µM. In short, it runs like this:
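ATP-based luminescent viability readout (CellTiter-Glo, 30 min, room temperature) in HepG2 cells multiplexed with the m-MPI membrane potential dye; compound exposure lasted 1 hr at 37 C.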

The nature of test [5]: qHTS assay for small molecule disruptors of the mitochondrial membrane potential (AID 720635). Also: potency is read from the fitted curve at half-maximal effect. The conditions noted are these: HepG2 mitochondrial membrane potential, Mito-MPS dye ratio; series mostly up to 83.2 µM. In short, it runs like this: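 HepG2 cells exposed to compound 1 hr at 37C, then Mito-MPS dye 30 min. Ratio read of aggregate (540/590 nm) versus monomer (490/535 nm) fluorescence.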

Test [6] in a line: qHTS assay to test for compound auto fluorescence at 590 nm (red) in HepG2 cells (AID 720674). The settings on record: HepG2 autofluorescence, red 540/590 nm, 1 h; series mostly up to 91.3 µM. In short, it runs like this:
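Fluorescence at 590 nm emission following 540 nm excitation was recorded from HepG2 wells one hour after compound transfer, with DMSO-only wells as vehicle and Rose Bengal sodium equivalency as the scale.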

A short description of test [7]: qHTS assay to test for compound auto fluorescence at 535 nm (green) in HepG2 cells (AID 720675). The settings on record: green autofluorescence 485/535 nm, 1 h; series mostly up to 91.3 µM.
Test [8] in a line: qHTS assay to test for compound auto fluorescence at 460 nm (blue) in HEK293 cells (AID 720678). The settings on record: blue autofluorescence 405/460 nm; series mostly up to 91.3 µM. An outline of the steps:
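HEK293 cells (2,000/well, medium with 10% dialyzed FBS) attached 4-5 hr, then exposed to compound overnight at 37C, 5% CO2. Blue fluorescence read at 405/460 nm, with triamterene as reference fluorophore.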

A short description of test [9]: qHTS assay to test for compound auto fluorescence at 590 nm (red) in HEK293 cells (AID 720679). The settings on record: red autofluorescence 540/590 nm; series mostly up to 91.3 µM. In short, it runs like this: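 HEK293 cells (2,000/well, 10% dialyzed FBS) attached 4-5 hr, then dosed with compound or DMSO and incubated overnight at 37C, 5% CO2. Red fluorescence read at 540/590 nm, Rose Bengal sodium as reference fluorophore.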

A short description of test [10]: qHTS assay for small molecule agonists of the p53 signaling pathway (AID 651631; calls by dose curve; also: nearly all actives have a fitted effect of over 15% in size; also: potency is read from the fitted curve at half-maximal effect). The settings on record: HCT-116 p53RE-bla reporter, beta-lactamase FRET ratio, 16 h; series mostly up to 73.3 µM. An outline of the steps: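 Fluorescence intensity from cleaved LiveBLAzer B/G substrate (2 h, room temperature) served as the signal. Beforehand, HCT-116 reporter cells bearing p53 response elements were treated 16 h at 37 °C with DMSO-dissolved compounds.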

Regarding `c1ccc2c(c1)OCC(C1=NCCN1)O2` (configuration not stated), the Potency entry in test [1], in test [2], in [3], in [4] and in test [8] was “inactive” each time. Besides, in [5], the Potency was 27.8 µM (active). Further, the result in test [6], in test [7] and in test [9] was inactive.
As for `N#CNC#N`, the Potency result in test [10], in [2], in test [3], in [4] and in test [8] was “inactive” throughout. For the same compound, the result in [6], in test [7] and in test [9] was inactive.
For the compound `CCN(CC)C(=S)[S-].CCN(CC)C(=S)[S-].[Zn+2]`, the Potency in test [1] is 5.4 µM (active); in [2], 4.29 µM (active); in test [3], 15.2 µM (active); in test [5], 3.41 µM (active). The Potency result in [4] and in test [8] was “inactive” throughout. The call in [6], in test [7] and in test [9] was inactive.
In the case of `Clc1ccc(COC(Cn2ccnc2)c2ccc(Cl)cc2Cl)cc1` (configuration not stated), the Potency result in test [1] and in test [8] was “inactive” throughout. The Potency in test [2] was 29.8 µM (active) and 27.2 µM (active); in [3], 26.6 µM (active); in test [4] it was 26.6 µM (active); in test [5], 18.8 µM (active) and 45.3 µM (active) and 54.3 µM (active). The call in test [6], in test [7] and in [9] was inactive.
With `O=C(O)c1cc[c]([Hg][Cl])cc1`, the Potency in test [10] is 61.1 µM (active). In addition, the Potency result in test [4] and in [8] was “inactive” throughout. In addition, the compound was classed as inactive in test [6], in [7] and in [9].
Regarding `Cc1cc(C(F)(C(F)(F)F)C(F)(F)F)ccc1NC(=O)c1cccc(I)c1C(=O)NC(C)(C)CS(C)(=O)=O`, the Potency entry in [1], in [2], in [3], in test [4] and in test [8] was “inactive” throughout. Besides, the Potency in test [5] was 17.3 µM (active). In addition, the result in test [6], in test [7] and in test [9] was inactive.
For `CC(C)Oc1cccc(NC(=O)c2ccccc2C(F)(F)F)c1`, the Potency entry in test [1], in test [2], in [3] and in [8] was “inactive” each time. The Potency in test [4] was 30.6 µM (active); in [5], 17.2 µM (active). The compound was classed as inactive in test [6], in [7] and in test [9].
As for `[Cl][Sb]([Cl])[Cl]`, the Potency in test [10] was 34.4 µM (active). Also, the Potency entry in [2], in [4] and in [8] was “inactive” each time. The outcome in test [6], in [7] and in [9] was inactive.
Take `CCN(CC)c1c([N+](=O)[O-])cc(C(F)(F)F)c(N)c1[N+](=O)[O-]`: the Potency entry in test [10], in test [1], in test [2], in test [3] and in [8] was “inactive” each time. Further, in test [5], the Potency is 24.3 µM (active). Further, the outcome in test [6], in [7] and in test [9] was inactive.
For the compound `CSCCCN=C=S`, the Potency in test [10] and in test [3] was 54.5 µM (active) throughout. Further, the Potency entry in test [4] and in [8] was “inactive” each time. Besides, the outcome in test [6], in test [7] and in test [9] was inactive.
In the case of `CC(C)(C)c1ccc(CSc2cnn(C(C)(C)C)c(=O)c2Cl)cc1`, the Potency result in [1], in test [2], in test [3] and in test [8] was “inactive” in each case. The figures for the Potency in test [4] and in [5] were 24.3 µM (active) and 7.7 µM (active), respectively. For the same compound, the result in test [6], in test [7] and in test [9] was inactive.
As to `BrC(Br)C(Br)(Br)Br`, the Potency result in [1], in test [2], in test [3], in [4] and in test [8] was “inactive” each time. Moreover, the call in [6], in test [7] and in [9] was inactive.
Take `CC(C)(C)c1cc([N+](=O)[O-])cc(C(C)(C)C)c1O`: the Potency result in [1] and in test [8] was “inactive” in each case. Besides, the Potency in [2] is 48.6 µM (active); in test [3], 13.7 µM (active); in test [5] it was 0.122 µM (active). Further, the compound was classed as inactive in test [6], in test [7] and in test [9].
Consider `CS(=O)(=O)c1ccc(C(=O)C2C(=O)CCCC2=O)c([N+](=O)[O-])c1`, for which the Potency result in [1], in test [2], in test [3], in test [4] and in [8] was “inactive” throughout. The Potency in [5] is 6.98 µM (active). The call in test [6], in test [7] and in test [9] was inactive.
As to `COc1cccc(C(=O)CCN[C@@H](C)[C@H](O)c2ccccc2)c1`, the Potency entry in [1], in [2], in [3], in test [4] and in [8] was “inactive” each time. Besides, the compound was classed as inactive in test [6], in [7] and in [9].
Turning to `Nc1ccc(Sc2ccc(N)cc2)cc1`, the Potency result in test [1], in test [2], in [3], in [4] and in test [8] was “inactive” each time. Moreover, the compound was called inactive in test [6], in test [7] and in [9].
Consider `COP(=O)(OC)SCn1c(=O)oc2cc(Cl)cnc21`, for which the Potency result in test [1], in test [2], in test [3], in test [4] and in test [8] was “inactive” each time. Further, the compound was classed as inactive in [6], in test [7] and in test [9].
Consider `CC(=O)c1cc(C(C)(C)C)cc2c1CCC2(C)C`, for which the Potency entry in test [1], in test [3] and in test [8] was “inactive” each time. In addition, the Potency in test [2] is 54.5 µM (active); in test [5] it was 30.6 µM (active). Besides, the compound was called inactive in test [6], in test [7] and in test [9].
Consider `COC12CC[C@@]3(C[C@@H]1C(C)(O)C(C)(C)C)[C@H]1Cc4ccc(O)c5c4[C@@]3(CCN1CC1CC1)[C@H]2O5` (some centres not stated), for which the Potency result in test [1] and in [8] was “inactive” throughout. Further, the Potency in test [2] was 54.1 µM (active); in test [3], 60.7 µM (active); in [4] it was 54.1 µM (active); in test [5], 19.2 µM (active). The call in test [6], in test [7] and in [9] was inactive.
Take `C[C@]12CC[C@H]3[C@@H](CCC4=CC(=O)CC[C@@]43C)[C@@H]1CC[C@@H]2O`: the Potency entry in test [1], in test [2], in test [3], in test [4] and in test [8] was “inactive” in each case. For the same compound, the compound was classed as inactive in test [6], in [7] and in [9].
Regarding `C=CCC1=C(C)C(OC(=O)C2C(C=C(C)C)C2(C)C)CC1=O` (configuration not stated), the Potency entry in test [1], in [3] and in [8] was “inactive” each time. For the same compound, the figures for the Potency in test [2], in test [4] and in test [5] were 64.8 µM (active), 11.5 µM (active) and 5.78 µM (active), respectively. Besides, the compound was called inactive in test [6], in test [7] and in [9].
For `Clc1ccc(C(Cl)(Cl)Cl)c(Cl)c1`, the Potency result in test [1], in [2], in test [3], in [4] and in test [8] was “inactive” in each case. The Potency in [5] is 61.6 µM (active). Moreover, the compound was called inactive in test [6], in test [7] and in test [9].
Regarding `c1ccc2c(c1)[nH]c1cnccc12`, the Potency result in test [1], in test [2], in test [3], in test [4], in test [5] and in [8] was “inactive” throughout. The compound was classed as inactive in test [6], in test [7] and in [9].
